# Screening data (PubChem)
# ELG1 DNA repair – ELG1-dependent DNA repair inhibition. HEK293T ELG1-luciferase reporter, luminescence, 16 h; DNA damage induced by 5-fluorouridine. Potency, µM (series often up to 46.1 µM), for inactives: top-dose activity change, negative = inhibition, hits mostly inhibitors. actives 2.3% (n = 330,000). AID 504467; also: % is scaled to controls: 0 for no effect and ±100 for the full control effect; nearly all actives have a fitted effect of over 55% in size
#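 Reporter activity after DNA damage by 5-fluorouridine is monitored. Compound-treated cells incubate 16 hr at 37 °C, then ONE-Glo is added for 30 min before luminescence reading.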
# NPC1 prom act – activates the NPC1 promoter; Huh7 NPC1 promoter luciferase reporter, 24 h; Potency, µM (titrated, usually from 9.22 µM), for inactives: at the highest dose activation, usual class: activators; actives 2.4% (n = 320,000); AID 485313; also: % of control where 0% means no effect; nearly all actives have a fitted effect of over 60% in size
#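 Luminescence read-out of NPC1 promoter-driven luciferase in stably transfected Huh7 cells; compounds delivered in DMSO and left 24 h at 37C, 5% CO2, qHTS titration format.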
# SMN2 splice up – increases expression of the SMN2 splice variant; AID 1458; HEK293 SMN2-luciferase splicing reporter, luminescence, 30-36 h; Potency, µM (series often up to 46.1 µM), for inactives: top-dose activity change, positive = activation, hits mostly activators; actives 2.8% (n = 210,000); also: % of control where 0% means no effect; nearly all actives have a fitted effect of over 55% in size
#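 HEK293 cells carry an SMN2 […]–luciferase reporter in which exon 7 inclusion puts luciferase in frame. Cells were plated 10-12 h before compound addition, then incubated 30-36 h at 37C. ONE-Glo luminescence was read; sodium butyrate at 4.5 mM final served as control.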
# FLuc counter – counter-screen for miR-21 project: firefly luciferase inhibitors or activators | P08659 | purified FLuc, Km substrates, luminescence inhibition | Potency, µM (series often up to 57.5 µM), inactives show top-dose activity change, negative = inhibition, actives largely listed as inhibitors | actives 6.9% (n = 360,000) | AID 588342;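 also: plate controls were vehicle for no effect and reference inhibitor for full effect; nearly all actives have a fitted effect of over 55% in size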
# Target sequence (P08659 whole entry, looked up): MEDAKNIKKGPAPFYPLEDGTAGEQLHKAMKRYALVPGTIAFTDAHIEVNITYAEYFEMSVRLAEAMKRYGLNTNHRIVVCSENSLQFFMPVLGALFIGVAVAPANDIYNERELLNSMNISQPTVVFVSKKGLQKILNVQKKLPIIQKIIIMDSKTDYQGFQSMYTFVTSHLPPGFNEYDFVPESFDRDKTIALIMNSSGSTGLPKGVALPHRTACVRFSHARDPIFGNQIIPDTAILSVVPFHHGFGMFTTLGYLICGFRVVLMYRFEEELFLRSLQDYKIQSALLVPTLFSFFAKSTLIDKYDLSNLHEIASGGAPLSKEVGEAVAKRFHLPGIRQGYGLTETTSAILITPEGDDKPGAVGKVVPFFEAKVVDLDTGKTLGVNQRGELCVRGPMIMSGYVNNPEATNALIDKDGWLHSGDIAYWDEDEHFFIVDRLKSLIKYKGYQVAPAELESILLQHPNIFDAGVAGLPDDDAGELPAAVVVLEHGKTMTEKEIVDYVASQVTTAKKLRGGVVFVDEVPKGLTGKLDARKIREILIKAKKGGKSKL
#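 Biochemical qHTS of compounds, final roughly 60 µM downward over six points, against 10 nM purified firefly luciferase using Km concentrations of substrates (10 uM D-luciferin, 10 uM ATP) in Tris acetate pH 7.5 buffer; luminescence output.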
# ELG1 genotoxic – induces genotoxicity in HEK293T cells with luciferase-tagged ELG1. HEK293T ELG1-luciferase reporter, luminescence, 16 h. Potency, µM (highest dose often 46 µM), without a hit: at the highest dose activity change, positive = activation, actives largely listed as activators. actives 1.3% (n = 330,000); also: % of control where 0% means no effect; nearly all actives have a fitted effect of over 60% in size
#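 HEK293T cells expressing luciferase-tagged ELG1 were exposed to compound or DMSO vehicle for 16 hr at 37 °C and 5% CO2. Luciferase activity was then measured with ONE-Glo after 30 min at room temperature.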
# Rab9 prom act – Rab9 promoter activation; actives 2.8% (n = 320,000); Huh7 Rab9 promoter-luciferase reporter, luminescence, 24 h; Potency, µM (titrated, usually from 9.22 µM), for the others: at the highest dose activation, negative = inhibition, most hits filed as activators; also: % of control where 0% means no effect; nearly all actives have a fitted effect of over 60% in size
#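 Luminescence from Amplite-detected luciferase (10 minutes, ambient) reports Rab9 promoter activation. Before that, stable Rab9-luciferase Huh7 cells (1500/well, reduced-serum OP-MEM I plus 10% FBS) were exposed to compound for 24 hours at 37C.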
# * marks the source's active call; other numbers are inactive results; ? = inconclusive; . = no result shown. In the library only some 9.3% were active in any assay of this set; here they are far more common. Calls follow the shape of the dose curve; as a rule, active = well fitted curve in the direction sought with a large enough effect; inconclusive = small, poorly fitted or top-dose-only effect, or another doubt; inactive = no such curve, though single readings can be large; an effect the other way counts as inactive or inconclusive. Potency is read from the fitted curve at half-maximal effect.
SMILES,ELG1 DNA repair,NPC1 prom act,SMN2 splice up,FLuc counter,ELG1 genotoxic,Rab9 prom act
Clc1nssc1=Nc1ccc(Br)cc1,?,4%,-12%,24µM*,-6%,-2%
CCOc1cc(C#N)ccc1OCC(=O)NNC(=O)CC1CCS(=O)(=O)C1 (configuration not stated),-5%,0%,.,3%,1%,-6%
COc1ccc(/C=N/NC(=S)Nc2cccc(C(=O)O)c2)cc1,?,2µM*,13µM*,1.7µM*,-6%,1.8µM*
CCSc1nnc(NC(=O)c2ccc(C)o2)s1,?,?,16µM*,17µM*,18µM*,?
N=c1oc2ccc(Br)cc2cc1C(=O)NC1CCCCCC1,11%,0%,.,2%,-8%,0%
COc1cccc(N2CCN(S(=O)(=O)c3ccc4ccccc4c3)CC2)c1,-14%,-1%,.,0%,0%,-1%
O=C(NCCc1ccc(Cl)cc1)c1ccc2c(c1)N(Cc1ccc(F)cc1Cl)C(=O)CS2,.,.,8%,-2%,.,.
C[n+]1ccc(CC2C(=[N+]([O-])[O-])C=Nc3ncnn32)cc1 (configuration not stated),0%,-2%,-9%,2%,0%,0%
CCN(CC(=O)Nc1ccc2c(c1)OCCO2)C(=O)c1cc(Cl)nc2ccccc12,-2%,-2%,.,-3%,0%,-3%
O=C(c1ccc(CSc2nc3ccncc3n2Cc2ccccc2)cc1)N1CCCCCC1,.,.,-28%,17µM*,.,.
CCN(c1cccc(C)c1)S(=O)(=O)c1nnc(NC(=O)c2ccco2)s1,-1%,1%,.,2%,-3%,3%
COc1ccccc1/C=C/C=N/n1c(-c2ccc(C)cc2)n[nH]c1=S,9%,0%,-14%,?,-1%,-4%
CCOc1ccc(NC(=O)c2ccc(NC(=O)COC(=O)Cc3ccc(OC)cc3)cc2)cc1,?,3.5µM*,11µM*,0%,?,2.5µM*
C/C(=N\Nc1ccccc1)c1cc2ccccc2oc1=O,?,10%,.,21µM*,12%,25%
Cc1ccc(C(=O)NC(=S)Nc2ccc(N3CCN(C(=O)c4ccco4)CC3)cc2)cc1,?,-2%,.,1%,-11%,-7%
c1ccc(CCNc2ncnc3ccccc23)cc1,?,-19%,.,12µM*,2%,-23%
Cc1cc2ccccc2n1CCNC(=O)c1ccccc1,?,?,-54%,21µM*,5%,?
CCc1ccccc1NC(=O)C(=O)NCCc1sc(-c2cccc(C)c2)nc1C,.,.,.,2%,.,.
Cc1ccc(NC(=O)CN(C)CC(=O)Nc2ccccc2Oc2ccccc2)cc1,-4%,-6%,-9%,4%,-1%,3%
COCCCn1c(=S)[nH]c2sc3c(c2c1=O)CCCC3,0%,-3%,.,19µM*,-8%,-4%
O=C(c1cc(COc2c(F)cccc2F)on1)N1CCCCCC1,?,?,.,?,?,2.8µM*
CCCN=C(C)C1=C(O)c2ccccc2C1=O,?,?,13µM*,21µM*,?,?
Cc1ccnc(NC(=O)Nc2ccc(F)cc2)c1,?,1.4µM*,13µM*,1.9µM*,?,0.56µM*
COc1cccc(OCc2cc(C(=O)N3CCN(c4ccccc4OC)CC3)no2)c1,?,?,.,15µM*,17%,?
N#Cc1ccc(C(=O)Nc2cccc3ccccc23)c(F)c1,0%,1%,.,-2%,-1%,2%
SMILES,ELG1 DNA repair,NPC1 prom act,SMN2 splice up,FLuc counter,ELG1 genotoxic,Rab9 prom act
Cc1ccc(C)c(COC(=O)c2cccc(S(=O)(=O)N3CCCC3)c2)c1,0%,-1%,.,5%,-4%,0%
Cc1ccc(OCC(=O)N(Cc2sccc2C)C2CCS(=O)(=O)C2)cc1 (configuration not stated),.,.,2%,-3%,.,.
CC(C)c1nc(SCC(=O)Nc2ccc(C(=O)O)cc2)c2c3c(sc2n1)CCCC3,16%,-2%,.,27µM*,9%,-1%
FC(F)Oc1ccc(NC(=S)NC2CCCCCCC2)cc1,19%,23%,.,19µM*,-12%,28%
Cc1ccc(SCc2ccc(C(=O)N3CCCC3)cc2)cc1,?,25%,?,17µM*,13%,?
CC1CCN(c2ccc3nnc(CCC(=O)Nc4ccc(F)cc4)n3n2)CC1,-1%,-5%,.,0%,-3%,-2%
Cc1oc2c(CN3CCCC3)c(O)ccc2c(=O)c1-c1ccc(Br)cc1,-10%,2%,-7%,-1%,1%,-7%
COc1ccc(-c2noc(-c3ccc(Cl)cc3)n2)cc1,?,2.5µM*,11µM*,2.1µM*,5.6µM*,?
CCc1ccc(CNc2ccc3c(c2)ncn3CC)cc1,?,2.5µM*,.,11µM*,?,2.5µM*
Cc1ccc(-c2nnn3c2nc(N2CCC(C)CC2)c2ccccc23)cc1,.,.,0%,-15%,.,.
Cc1ccc(C)c2[nH]c(=O)c(CN(Cc3ccco3)C(=S)NCC3CCCO3)cc12 (configuration not stated),23µM*,-6%,.,1%,-8%,-7%
O=C(Nc1ccc(Cl)cn1)c1ccc2c(Cl)c3c(nc2c1)CCC3,?,0.32µM*,.,0.19µM*,?,?
Cc1ccccc1OCC(=O)N/N=C/c1cccc2cccnc12,-24%,-3%,.,-15%,2%,3%
CC1=C(C(=O)Nc2cc(C)ccn2)C(c2ccc(C)cc2)C2=C(CCCC2=O)N1 (configuration not stated),24%,-2%,10µM*,4%,13%,-7%
COc1cccc(N2C(=NC(=O)CCc3ccccc3)SC3CS(=O)(=O)CC32)c1 (configuration not stated),?,0%,.,0%,4%,-2%
COc1ccccc1Nc1cc(C(=O)NCc2cccs2)c2ccccc2n1,.,.,-42%,9.5µM*,.,.
CCCc1ccc(OCc2nc(-c3ccc(NC(=O)c4ccco4)cc3)no2)cc1,?,2.5µM*,21%,13µM*,16µM*,?
O=C(C[C@@H]1C/C=C\C[C@H](Cc2ccc(F)cc2)C(=O)OC[C@H]2CCCN2C1=O)NCCO,7%,.,.,.,0%,.
CC(=O)c1c(C)[nH]c(C(=O)OCC(=O)NCCc2ccc(F)cc2)c1C,21µM*,-3%,-19%,1%,-5%,3%
COc1ccc(C(=O)/C=C2\NCCc3cc(OC)c(OC)cc32)cc1OC,15µM*,9%,.,?,10%,-2%
O=C(Nc1cccc2ccccc12)c1ccc(OC(=S)N2CCOCC2)cc1,-2%,0%,24%,11µM*,-5%,2%
COc1ccc(-n2c(C)c(C(C)=O)c3cc(OC(=O)c4ccc(C)cc4)ccc32)cc1,.,.,9%,-13%,.,.
